The nature of experiment [1]: Quantitative High-Throughput drug screen in 47 multiple myeloma cell lines against the NCATS MIPE library collection: ARP1_JJKsccF8 cell viability assay (AID 1918928; further: nearly all actives have a fitted effect of over 40% in size; further: potency means the concentration at half of the fitted maximal effect). The procedure, abridged:
(§1)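 ATP readout (CellTiter-Glo), 48 h drug incubation, 37 °C/5% CO2, 500 cells per well; normalisation to DMSO (100%) and media-only (0%) controls.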

The nature of experiment [2]: Quantitative High-Throughput drug screen in 47 multiple myeloma cell lines against the NCATS MIPE library collection: ARD_JJKsccE7 cell viability assay (AID 1918929; further: potency means the concentration at half of the fitted maximal effect). The procedure, abridged: (§2)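 CellTiter-Glo ATP luminescence gave viability after 48 h compound treatment at 37C of 500 multiple myeloma cells per well. Normalisation used DMSO-only wells as 100% and media-only wells as 0% viability; primary qHTS of approved and investigational drugs.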

A short description of experiment [3]: Quantitative High-Throughput drug screen in 47 multiple myeloma cell lines against the NCATS MIPE library collection: Karpas620_DSMZ cell viability assay (AID 1918959). Further: nearly all actives have a fitted effect of over 30% in size. Further: potency means the concentration at half of the fitted maximal effect. The procedure, abridged: (§3)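 Inhibition of cell viability is measured here. Each line was plated at 500 cells per well, treated with MIPE 4.0 drugs, kept 48 hours at 37C, then assayed for ATP content by CellTiter-Glo luminescence.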

Experiment [4] can be described thus: Quantitative High-Throughput drug screen in 47 multiple myeloma cell lines against the NCATS MIPE library collection: KMM1_JCRB cell viability assay (AID 1918960). Further: nearly all actives have a fitted effect of over 30% in size. Further: potency means the concentration at half of the fitted maximal effect. Put shortly:
as §1

Experiment [5] is described as follows: Quantitative High-Throughput drug screen in 47 multiple myeloma cell lines against the NCATS MIPE library collection: JIM3_ECACC cell viability assay (AID 1918963; further: nearly all actives have a fitted effect of over 35% in size; further: potency means the concentration at half of the fitted maximal effect). Put shortly:
as §3

Experiment [6] in a line: Quantitative High-Throughput drug screen in 47 multiple myeloma cell lines against the NCATS MIPE library collection: JIM1_ECACC cell viability assay (AID 1918964; further: potency means the concentration at half of the fitted maximal effect). Put shortly:
as §2

A short description of experiment [7]: Quantitative High-Throughput drug screen in 47 multiple myeloma cell lines against the NCATS MIPE library collection: JJN3_DSMZ cell viability assay (AID 1918966; further: nearly all actives have a fitted effect of over 50% in size; further: potency means the concentration at half of the fitted maximal effect). Put shortly: as §2
Experiment [8] in a line: Quantitative High-Throughput drug screen in 47 multiple myeloma cell lines against the NCATS MIPE library collection: KHM11_PLB cell viability assay (AID 1918962). Further: nearly all actives have a fitted effect of over 35% in size. Further: potency means the concentration at half of the fitted maximal effect. The procedure, abridged: as §3
Experiment [9] is described as follows: Quantitative High-Throughput drug screen in 47 multiple myeloma cell lines against the NCATS MIPE library collection: INA6_PLB cell viability assay (AID 1918965; further: nearly all actives have a fitted effect of over 55% in size; further: potency means the concentration at half of the fitted maximal effect). The procedure, abridged:
(§4)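 qHTS of the MIPE 4.0 collection: 500 myeloma cells/well, 48 h drug exposure at 37C in 5% CO2, then CellTiter-Glo for 5 min at room temperature before luminescence reading.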

A short description of experiment [10]: Quantitative High-Throughput drug screen in 47 multiple myeloma cell lines against the NCATS MIPE library collection: Karpas417_ECACC cell viability assay (AID 1918961). Conditions: Karpas417 myeloma viability, CellTiter-Glo ATP luminescence, 48 h; viability (% of DMSO): at 45.8 µM (top of the series). Put shortly: as §4
(In general: In ATP-based viability assays light output follows the ATP content of the culture.)

Records with an inconclusive call do not appear. Calls of active or inactive are those of the source. The call rests on the fitted dose curve; in most records, active means well fitted curve in the direction sought with a large enough effect; inconclusive means small, poorly fitted or top-dose-only effect, or another doubt; inactive means no such curve, though single readings can be large; an effect the other way counts as inactive or inconclusive.

In the case of `CCC(=O)O[C@]1(C(=O)SCF)[C@H](C)C[C@H]2[C@@H]3C[C@H](F)C4=CC(=O)C=C[C@]4(C)[C@@]3(F)[C@@H](O)C[C@@]21C`, the Potency result in experiment [1], in experiment [2], in experiment [3], in experiment [4], in experiment [5] and in experiment [6] was “inactive” throughout. In addition, the Potency result in experiment [7] was “inactive”.
In the case of `CCN[C@H]1C[C@H](C)S(=O)(=O)c2sc(S(N)(=O)=O)cc21`, the Potency result in experiment [1], in [2], in experiment [3], in experiment [5] and in [6] was “inactive” throughout.
As for `CC1=CC(=O)c2ccccc2C1=O`, the Potency is 16.6 µM (active) in experiment [1], 14.8 µM (active) in experiment [3], 23.5 µM (active) in [5] and 13.2 µM (active) in [7]. Besides, the Potency entry in experiment [2], in experiment [4] and in experiment [6] was “inactive” throughout.
`C1CCC(C(CC2CCCCN2)C2CCCCC2)CC1` (configuration not stated): the Potency is 23.5 µM (active) in experiment [1]; 26.4 µM (active) in [2]; 14.8 µM (active) in [3]; 11.8 µM (active) in experiment [8]; 18.7 µM (active) in [5]; 20.9 µM (active) in experiment [6]. In addition, the figures for the Potency in experiment [9] and in experiment [7] were 9.35 µM (active) and 20.9 µM (active), respectively.
For `CC[C@H](C)C(=O)O[C@H]1C[C@@H](C)C=C2C=C[C@H](C)[C@H](CC[C@@H]3C[C@@H](O)CC(=O)O3)[C@H]21`, in [1], the Potency was 23.5 µM (active). The Potency result in experiment [2], in experiment [3] and in experiment [4] was “inactive” in each case.
For `COc1ccc(C(=O)CC(=O)c2ccc(C(C)(C)C)cc2)cc1`, the Potency is 10.5 µM (active) in experiment [1], 18.7 µM (active) in [2], 4.18 µM (active) in experiment [3] and 0.935 µM (active) in [7].
Consider `CC[C@H](NC(C)C)[C@H](O)c1ccc(O)c2[nH]c(=O)ccc12`, for which the Potency result in [1], in experiment [2], in [3], in experiment [5] and in experiment [6] was “inactive” in each case.
In the case of `Cc1cc(NS(=O)(=O)c2ccc(N)cc2)no1`, the Potency entry in experiment [1], in experiment [2], in experiment [3], in experiment [4], in experiment [8] and in experiment [5] was “inactive” in each case. Further, the Potency result in experiment [6] was “inactive”.
With `COc1cc([C@@H]2c3cc4c(cc3[C@H](O)[C@H]3COC(=O)[C@H]23)OCO4)cc(OC)c1OC`, the Potency entry in experiment [1], in experiment [2], in [3], in experiment [8], in experiment [5] and in experiment [6] was “inactive” each time. In [7], the Potency entry is “inactive”. Moreover, the Potency in experiment [4] was 0.001 µM (active).
In the case of `COC(c1ccccc1)(c1ccccc1)[C@H](Oc1nc(C)cc(C)n1)C(=O)O`, the Potency result in [1], in experiment [2], in experiment [3], in experiment [8], in experiment [5] and in experiment [6] was “inactive” each time.
Turning to `O=C(O)C1CCCN(CCC=C(c2ccccc2)c2ccccc2)C1` (configuration not stated), the Potency result in experiment [1], in [2], in experiment [3], in [4] and in experiment [9] was “inactive” each time.
Regarding `CN(C)CCc1c[nH]c2ccc(C[C@H]3COC(=O)N3)cc12`, the Potency result in experiment [1], in experiment [2], in [3], in experiment [5] and in experiment [6] was “inactive” each time. The Potency in [9] is 13.2 µM (active).
As for `Cc1noc(NS(=O)(=O)c2ccc(N)cc2)c1C`, the Potency entry in [1], in experiment [2], in experiment [3], in [4] and in experiment [5] was “inactive” in each case.
For `Oc1c(Cl)cc(Cl)c2cccnc12`, the Potency in experiment [1] is 26.4 µM (active); in [2], 18.7 µM (active); in experiment [3] it was 3.72 µM (active); in experiment [8], 26.4 µM (active); in [5] it was 9.35 µM (active); in experiment [6] it was 8.33 µM (active). For the same compound, the figures for the Potency in [9] and in [7] were 16.6 µM (active) and 8.33 µM (active), respectively.
Regarding `COc1cc(NCc2ccc3nc(N)nc(N)c3c2C)cc(OC)c1OC`, the Potency in experiment [1] is 2.96 µM (active); in experiment [2], 1.05 µM (active); in experiment [3], 6.62 µM (active); in [4], 1.18 µM (active); in experiment [8], 8.33 µM (active); in experiment [5] it was 0.418 µM (active). Also, the Potency is 2.96 µM (active) in experiment [6], 1.32 µM (active) in experiment [9] and 3.72 µM (active) in experiment [7].
As for `CNCC[C@H](Oc1cccc2ccccc12)c1cccs1`, the Potency in [1] was 18.7 µM (active); in [2], 23.5 µM (active); in experiment [3], 23.5 µM (active); in experiment [8], 5.26 µM (active); in experiment [5] it was 5.26 µM (active); in experiment [9] it was 7.43 µM (active).
With `COc1cc2nc(N3CCCN(C)CC3)nc(NC3CCN(Cc4ccccc4)CC3)c2cc1OC`, the Potency is 8.33 µM (active) in experiment [1]; 8.33 µM (active) in [2]; 3.72 µM (active) in experiment [3]; 7.43 µM (active) in experiment [4]; 2.35 µM (active) in [8]; 9.35 µM (active) in [5]. Also, the results for the Potency in [6], in experiment [9] and in [7] were 7.43 µM (active), 2.35 µM (active) and 16.6 µM (active), respectively.
For `CCOC(=O)c1ccc(OC(=O)CCCCCN=C(N)N)cc1`, the Potency entry in experiment [1], in experiment [2], in [3], in experiment [4], in experiment [6] and in experiment [7] was “inactive” each time.
Turning to `CCCCc1oc2ccc(NS(C)(=O)=O)cc2c1C(=O)c1ccc(OCCCN(CCCC)CCCC)cc1`, the Potency was 16.6 µM (active) in experiment [1]; 16.6 µM (active) in [2]; 20.9 µM (active) in [3]; 18.7 µM (active) in [5]; 10.5 µM (active) in experiment [6]; 14.8 µM (active) in experiment [7].
Turning to `CCn1cc(C(=O)O)c(=O)c2cc(F)c(N3CCNCC3)cc21`, the Potency in experiment [1] is 8.33 µM (active). In addition, the Potency entry in experiment [2], in [3], in experiment [8], in experiment [5], in [6] and in experiment [9] was “inactive” each time.
For the compound `COc1ccc(-c2ccc3cc(C(=O)O)ccc3c2)cc1C12CC3CC(CC(C3)C1)C2`, the Potency result in experiment [1], in experiment [2], in experiment [3], in experiment [4] and in [5] was “inactive” in each case.
For `COc1ccc2cc3[n+](cc2c1OC)CCc1cc2c(cc1-3)OCO2`, the Potency in experiment [1] was 6.62 µM (active); in experiment [2] it was 5.9 µM (active); in experiment [3], 14.8 µM (active); in experiment [8], 8.33 µM (active); in [6], 16.6 µM (active); in experiment [9], 6.62 µM (active). The Potency in experiment [7] was 11.8 µM (active).
With `CCc1cc(C(N)=S)ccn1`, the Potency entry in experiment [1], in [2], in experiment [3], in experiment [10], in experiment [8] and in experiment [5] was “inactive” each time. The Potency entry in experiment [6] is “inactive”.

For the origin of these results see PubChem BioAssay (NCATS).
